Article PMC5540273 (PLoS ONE, 2017)

Test system: T1, PCTK2
T1 construct: gene CDK17
Settings: concentration: 1 μM, replicates: in singlicate; n = 1
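Further: KINOMEscan kinase panel screen.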

Structure (SMILES) | %Inh [%]
COc1cc2ncn(-c3cc(OCC4CCCO4)c(C(N)=O)s3)c2cc1OC (stereo not drawn) [GSK204607] | 0
COc1ccccc1-c1ccc2c(NC(=O)C3CC3)n[nH]c2n1 [SB-711239] | 0
Cc1cccc(-c2cc(Nc3ccncc3)c3ccccc3n2)n1 [GSK223675] | 7
COc1ccc(Nc2nccc(-c3cccc(NC(=O)c4cc5cc(F)ccc5[nH]4)c3)n2)cc1 [GSK1229782] | 18
COc1ccc(Nc2nccc(NCCNC(=O)Nc3ccccc3F)n2)cc1 [GSK1379901] | 0
CSc1nn2c(=O)cc(N3CCOCC3)nc2n1Cc1cccc(C(F)(F)F)c1C [GSK2363608] | 0
NC(=O)c1nnc2ccccc2c1N | 0
CC(C)(C)c1ccc(C(=O)Nc2cn3cc(Cl)ccc3n2)cc1 | 0
COc1cccc(NC(=O)NC2CCN(c3ccnc(Nc4ccc(F)cc4)n3)C2)c1 (stereo not drawn) [GSK1379721] | 14
Cc1ccc(-c2cc(-c3c[nH]nc3-c3ccccn3)ccn2)cc1 [GW684088] | 19
Cc1cc(N2Cc3ccccc3C2)nc(Nc2ccc(S(=O)(=O)N3CCOCC3)cc2)n1.Cl [GSK1669917] | 0
CC(C)(C)c1ccc(C(=O)Nc2cn3cc(-c4cccnc4)ccc3n2)cc1 | 13
Cc1ccccc1-n1cnc2c(N)ncnc21 [SKF-97510] | 0
Fc1cccc(COc2nnc(-c3ccc4c(c3)CCO4)o2)c1 | 6
Cc1ccc(C(=O)Nc2ccc(Nc3ccnc4cc(-c5ccccn5)ccc34)cc2O)cc1.Cl [GW440146] | 0
CS(=O)(=O)c1ccc(-c2c(-c3ncn[nH]3)sc(N3CCOCC3)c2C#N)cc1 | 3
COc1cc2nccc(Nc3ccc(NC(=O)c4ccc(C)cc4)c(O)c3)c2cc1OC.Cl [GW440132] | 0
COC(=O)c1c(-c2ccccc2)c2cc(OC)ccc2c(=O)n1Cc1ccccc1 | 4

Structure (SMILES) | %Inh [%]
O=C(O)COc1ncnc2cc(-c3ccc4[nH]ncc4c3)sc12 | 0
COc1ccc(C2=C(Nc3cccc(C(=O)O)c3)C(=O)NC2=O)cc1 [SB-390765] | 8
CCn1c(-c2ccccn2)nc2cnccc21 [SB-736398] | 0
Cn1ccc2ncnc(Oc3ccc(Nc4nc5ccccc5[nH]4)cc3)c21 | 0
O=C(Nc1n[nH]c2cc(-c3cccc(F)c3F)ccc12)C1CC1 [SB-733894] | 8
Clc1cc(Cl)cc(Nc2ccnc(Nc3cc(Cl)cc(Cl)c3)n2)c1 [GSK175726] | 19
Cc1cccc(-c2nc(Nc3ccncc3)c3ccccc3n2)n1 [GW855857] | 10
CCCc1ccc(S(=O)(=O)NC2CCN(c3ccnc(Nc4ccc(F)cc4)n3)C2)cc1 (stereo not drawn) [GSK1379715] | 0
COc1ccc(CNC(=O)NC2CCN(c3ccnc(Nc4cc(OC)c(OC)c(OC)c4)n3)C2)cc1 (stereo not drawn) [GSK1379748] | 0
Cc1c(O)cccc1Nc1ccnc2ccc(C(F)(F)F)cc12.Cl [GW466413] | 0
Cc1c(Cn2ccn3c(=O)cc(N4CCOCC4)nc23)cccc1C(F)(F)F [GSK2289044] | 0
COC(=O)c1c(-c2ccccc2)c2cc(C(=O)O)ccc2c(=O)n1Cc1ccccc1 | 0
Cl.c1ccc(-c2n[nH]cc2-c2ccnc(-c3ccc(CN4CCOCC4)cc3)c2)nc1 [GW776245] | 11
Cc1cc(NCC(c2ccccc2)c2ccccc2)nc(NCc2ccc(C(F)(F)F)cc2)n1 [GW497681] | 13
COc1cccc(-c2cc(-c3c[nH]nc3-c3ccccn3)ccn2)c1 [GW680338] | 0
O=C(Nc1ccccc1)Nc1cccc(Oc2ccc3nccn3n2)c1 | 5
Nc1ncnc2[nH]c(-c3ccccc3)nc12 [AH5015] | 0

Test system: T2, PCTK3
T2 construct: gene CDK18
Settings: concentration: 1 μM, replicates: in singlicate; n = 1

Structure (SMILES) | %Inh [%]
COc1cc2ncn(-c3cc(OCC4CCCO4)c(C(N)=O)s3)c2cc1OC (stereo not drawn) [GSK204607] | 0
COc1ccccc1-c1ccc2c(NC(=O)C3CC3)n[nH]c2n1 [SB-711239] | 27
Cc1cccc(-c2cc(Nc3ccncc3)c3ccccc3n2)n1 [GSK223675] | 0
COc1ccc(Nc2nccc(-c3cccc(NC(=O)c4cc5cc(F)ccc5[nH]4)c3)n2)cc1 [GSK1229782] | 7
COc1ccc(Nc2nccc(NCCNC(=O)Nc3ccccc3F)n2)cc1 [GSK1379901] | 0
NC(=O)c1nnc2ccccc2c1N | 7
CC(C)(C)c1ccc(C(=O)Nc2cn3cc(Cl)ccc3n2)cc1 | 0
COc1cccc(NC(=O)NC2CCN(c3ccnc(Nc4ccc(F)cc4)n3)C2)c1 (stereo not drawn) [GSK1379721] | 19
Cc1ccc(-c2cc(-c3c[nH]nc3-c3ccccn3)ccn2)cc1 [GW684088] | 40
Cc1cc(N2Cc3ccccc3C2)nc(Nc2ccc(S(=O)(=O)N3CCOCC3)cc2)n1.Cl [GSK1669917] | 0
CC(C)(C)c1ccc(C(=O)Nc2cn3cc(-c4cccnc4)ccc3n2)cc1 | 19
Cc1ccccc1-n1cnc2c(N)ncnc21 [SKF-97510] | 0
Fc1cccc(COc2nnc(-c3ccc4c(c3)CCO4)o2)c1 | 0
Cc1ccc(C(=O)Nc2ccc(Nc3ccnc4cc(-c5ccccn5)ccc34)cc2O)cc1.Cl [GW440146] | 24
CS(=O)(=O)c1ccc(-c2c(-c3ncn[nH]3)sc(N3CCOCC3)c2C#N)cc1 | 14
COc1cc2nccc(Nc3ccc(NC(=O)c4ccc(C)cc4)c(O)c3)c2cc1OC.Cl [GW440132] | 19
COC(=O)c1c(-c2ccccc2)c2cc(OC)ccc2c(=O)n1Cc1ccccc1 | 9

Structure (SMILES) | %Inh [%]
O=C(O)COc1ncnc2cc(-c3ccc4[nH]ncc4c3)sc12 | 0
COc1ccc(C2=C(Nc3cccc(C(=O)O)c3)C(=O)NC2=O)cc1 [SB-390765] | 0
CCn1c(-c2ccccn2)nc2cnccc21 [SB-736398] | 17
Cn1ccc2ncnc(Oc3ccc(Nc4nc5ccccc5[nH]4)cc3)c21 | 12
O=C(Nc1n[nH]c2cc(-c3cccc(F)c3F)ccc12)C1CC1 [SB-733894] | 5
Clc1cc(Cl)cc(Nc2ccnc(Nc3cc(Cl)cc(Cl)c3)n2)c1 [GSK175726] | 0
Cc1cccc(-c2nc(Nc3ccncc3)c3ccccc3n2)n1 [GW855857] | 0
CCCc1ccc(S(=O)(=O)NC2CCN(c3ccnc(Nc4ccc(F)cc4)n3)C2)cc1 (stereo not drawn) [GSK1379715] | 19
COc1ccc(CNC(=O)NC2CCN(c3ccnc(Nc4cc(OC)c(OC)c(OC)c4)n3)C2)cc1 (stereo not drawn) [GSK1379748] | 0
Cc1c(O)cccc1Nc1ccnc2ccc(C(F)(F)F)cc12.Cl [GW466413] | 0
Cc1c(Cn2ccn3c(=O)cc(N4CCOCC4)nc23)cccc1C(F)(F)F [GSK2289044] | 8
COC(=O)c1c(-c2ccccc2)c2cc(C(=O)O)ccc2c(=O)n1Cc1ccccc1 | 0
Cl.c1ccc(-c2n[nH]cc2-c2ccnc(-c3ccc(CN4CCOCC4)cc3)c2)nc1 [GW776245] | 6
Cc1cc(NCC(c2ccccc2)c2ccccc2)nc(NCc2ccc(C(F)(F)F)cc2)n1 [GW497681] | 35
COc1cccc(-c2cc(-c3c[nH]nc3-c3ccccn3)ccn2)c1 [GW680338] | 8
O=C(Nc1ccccc1)Nc1cccc(Oc2ccc3nccn3n2)c1 | 0
Nc1ncnc2[nH]c(-c3ccccc3)nc12 [AH5015] | 0
